# This is one part of a sample in which the strongest signals are shown more often than they occur.
# Columns and labels:
# Test in all cases: glycan array binding signal (z-score within array); higher = stronger binding
# Settings in all cases: glycan notation: IUPAC condensed, linker removed
# [1] = target: Fuc(a1-2)Gal(b1-3)GlcNAc(b1-2)Man(a1-3)[Fuc(a1-2)Gal(b1-3)GlcNAc(b1-2)Man(a1-6)]Man(b1-4)GlcNAc(b1-4)GlcNAc
# Method in brief: (§1)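 The binding signal is a Z-score computed within each array. Data were drawn from 3228 arrays in the Consortium for Functional Glycomics database, restricted to those with a known protein sequence. Scores were averaged over arrays of the same protein sequence at different concentrations or buffers, and over linkers, and negative values can be taken as non-binding.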
# [2] = target: Fuc(a1-2)Gal(b1-4)GlcNAc
# Method in brief: as §1
# [3] = target: Fuc(a1-2)Gal(b1-4)GlcNAc(b1-2)[Fuc(a1-2)Gal(b1-4)GlcNAc(b1-4)]Man(a1-3)[Fuc(a1-2)Gal(b1-4)GlcNAc(b1-2)Man(a1-6)]Man(b1-4)GlcNAc(b1-4)GlcNAc
# Method in brief: as §1
# [4] = target: Fuc(a1-2)Gal(b1-4)[Fuc(a1-3)]GlcNAc(b1-2)[Fuc(a1-2)Gal(b1-4)[Fuc(a1-3)]GlcNAc(b1-4)]Man(a1-3)[Fuc(a1-2)Gal(b1-4)[Fuc(a1-3)]GlcNAc(b1-2)Man(a1-6)]Man(b1-4)GlcNAc(b1-4)GlcNAc
# Method in brief: as §1
# [5] = target: Fuc(a1-2)[GalNAc(a1-3)]Gal(b1-4)[Fuc(a1-3)]GlcNAc
# Method in brief: as §1
# [6] = target: Fuc(a1-3)[Gal(b1-4)]GlcNAc
# Method in brief: as §1
# [7] = target: Fuc(a1-3)[Gal(b1-4)]GlcNAc(b1-2)Man(a1-3)[Fuc(a1-3)[Gal(b1-4)]GlcNAc(b1-2)Man(a1-6)]Man(b1-4)GlcNAc(b1-4)GlcNAc
# Method in brief: as §1
# [8] = target: Gal(a1-3)Gal(b1-4)GlcNAc
# Method in brief: as §1
# [9] = target: Gal(a1-3)Gal(b1-4)[Fuc(a1-3)]GlcNAc
# Method in brief: as §1
# [10] = target: Gal(b1-3)Gal
# Method in brief: as §1
# [11] = target: Gal(b1-4)GlcNAc(b1-2)Man(a1-3)[Man(a1-6)]Man(b1-4)GlcNAc(b1-4)GlcNAc
# Method in brief: as §1
# [12] = target: Gal(b1-4)GlcNAc(b1-3)[GlcNAc(b1-6)]Gal(b1-4)GlcNAc
# Method in brief: as §1
# [13] = target: Gal(b1-4)GlcNAc(b1-6)GalNAc
# Method in brief: as §1
# [14] = target: Gal(b1-6)Gal
# Method in brief: as §1
# [15] = target: Gal6S(b1-4)Glc6S
# Method in brief: as §1
# [16] = target: GalNAc(a1-3)GalNAc
# Method in brief: as §1
# [17] = target: GlcA(b1-3)GlcNAc
# Method in brief: as §1
# [18] = target: GlcNAc(b1-3)Gal(b1-3)GalNAc
# Method in brief: as §1
# [19] = target: GlcNAc(b1-3)[GlcNAc(b1-6)]Gal(b1-4)GlcNAc
# Method in brief: as §1
# [20] = target: GlcNAc(b1-3)[GlcNAc(b1-6)]GalNAc
# Method in brief: as §1
# [21] = target: Man(a1-2)Man(a1-3)Man
# Method in brief: as §1
# [22] = target: Man(b1-4)GlcNAc
# Method in brief: as §1
# [23] = target: Neu5Ac(a2-3)Gal(b1-3)GalNAc6S
# Method in brief: as §1
# [24] = target: Neu5Ac(a2-3)Gal(b1-3)GlcNAc
# Method in brief: as §1
# [25] = target: Neu5Ac(a2-3)Gal(b1-3)[Neu5Ac(a2-3)Gal(b1-4)]GlcNAc
# Method in brief: as §1
# [26] = target: Neu5Ac(a2-3)Gal(b1-3)[Neu5Ac(a2-6)]GalNAc
# Method in brief: as §1
# [27] = target: Neu5Ac(a2-3)Gal(b1-4)GlcNAc(b1-2)Man
# Method in brief: as §1
# [28] = target: Neu5Ac(a2-3)Gal(b1-4)GlcNAc6S
# Method in brief: as §1
# [29] = target: Neu5Ac(a2-3)Gal(b1-4)[Fuc(a1-3)]GlcNAc(b1-3)Gal(b1-4)[Fuc(a1-3)]GlcNAc(b1-3)Gal(b1-4)[Fuc(a1-3)]GlcNAc
# Method in brief: as §1
# [30] = target: Neu5Ac(a2-3)Gal6S(b1-4)GlcNAc
# Method in brief: as §1
# [31] = target: Neu5Ac(a2-3)[Neu5Ac(a2-6)]GalNAc
# Method in brief: as §1
# [32] = target: Neu5Ac(a2-6)GalNAc(b1-4)GlcNAc6S
# Method in brief: as §1
# [33] = target: Neu5Ac9Ac(a2-3)Gal(b1-4)GlcNAc
# Method in brief: as §1
binder,measurement,setting,value
"SpnanA (Streptococcus pneumoniae), P62575 (protein) MVIEKEDVETNASNGQRVDLSSELDKLKKLENATVHMEFKPDAKAPAFYNLFSVSSATKKDEYFTMAVYNNTATLEGRGSDGKQFYNNYNDAPLKVKPGQWNSVTFTVEKPTAELPKGRVRLYVNGVLSRTSLRSGNFIKDMPDVTHVQIGATKRANNTVWGSNLQIRNLTVYNRALTPEEVQKRS",glycan array binding signal (z-score),[1],-0.237
same,glycan array binding signal (z-score),[2],-0.29
same,glycan array binding signal (z-score),[3],-0.131
same,glycan array binding signal (z-score),[4],-0.066
same,glycan array binding signal (z-score),[5],0.018
same,glycan array binding signal (z-score),[6],-0.28
same,glycan array binding signal (z-score),[7],-0.169
same,glycan array binding signal (z-score),[8],-0.256
same,glycan array binding signal (z-score),[9],-0.262
same,glycan array binding signal (z-score),[10],-0.211
same,glycan array binding signal (z-score),[11],0.687
same,glycan array binding signal (z-score),[12],-0.29
same,glycan array binding signal (z-score),[13],-0.295
same,glycan array binding signal (z-score),[14],-0.199
same,glycan array binding signal (z-score),[15],-0.104
same,glycan array binding signal (z-score),[16],-0.233
same,glycan array binding signal (z-score),[17],6.22
same,glycan array binding signal (z-score),[18],-0.164
same,glycan array binding signal (z-score),[19],-0.211
same,glycan array binding signal (z-score),[20],-0.222
same,glycan array binding signal (z-score),[21],-0.228
same,glycan array binding signal (z-score),[22],-0.307
same,glycan array binding signal (z-score),[23],3.01
same,glycan array binding signal (z-score),[24],3.08
same,glycan array binding signal (z-score),[25],6.34
same,glycan array binding signal (z-score),[26],3.24
same,glycan array binding signal (z-score),[27],2.64
same,glycan array binding signal (z-score),[28],3.89
same,glycan array binding signal (z-score),[29],-0.268
same,glycan array binding signal (z-score),[30],2.91
same,glycan array binding signal (z-score),[31],2.61
same,glycan array binding signal (z-score),[32],-0.062
same,glycan array binding signal (z-score),[33],-0.089

# Source: the supplement of paper PMC8728848
